This is part of a sample that, as a whole, favours compounds with a hit. Of some 79,000 tested, about 15% had one in any assay. Calls of active or inactive are those of the source. No stated cut-off is given here; in the data, active means growth inhibition above about 70%; inactive means the rest.
Key:
[1] = NCI Yeast Anticancer Drug Screen. Data for the rad52 strain (AID 147);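 further: 0% = growth of vehicle-treated control cultures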; settings: S. cerevisiae rad52 mutant growth inhibition, active compounds read high
Method in brief: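 DNA repair-defective yeast; compound exposure; growth scored against vehicle controls.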

[2] = NCI Yeast Anticancer Drug Screen. Data for the rad50EPP+ strain (AID 151);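 further: 0% = growth of vehicle-treated control cultures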; settings: S. cerevisiae rad50 mutant strain, active compounds read high
Method in brief: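 rad50EPP+ yeast treated with test compounds. Readout: growth vs vehicle control.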

[3] = NCI Yeast Anticancer Drug Screen. Data for the mgt1 strain (AID 153); settings: S. cerevisiae mgt1 mutant growth inhibition, active compounds read high
Method in brief: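 Growth inhibition relative to vehicle controls was scored for the mgt1 yeast strain after compound exposure.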

[4] = NCI Yeast Anticancer Drug Screen. Data for the rad50 strain (AID 155);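 further: 0% = growth of vehicle-only cultures of the same strain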; settings: S. cerevisiae rad50 strain growth inhibition, active compounds read high
Method in brief: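 Genetically altered yeast (DNA repair pathway); compound treatment; growth inhibition vs vehicle ctrl.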

[5] = NCI Yeast Anticancer Drug Screen. Data for the mec2-1 strain (AID 157); settings: S. cerevisiae mec2-1 strain, active compounds read high
Method in brief: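 Growth inhibition is read against vehicle-treated controls after compound exposure of the mec2-1 yeast strain, which is defective in DNA damage repair or cell cycle control.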

[6] = NCI Yeast Anticancer Drug Screen. Data for the rad14 strain (AID 159);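 further: 0% = growth of vehicle-treated control cultures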; settings: S. cerevisiae rad14 strain growth inhibition, active compounds read high
Method in brief: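 Test compounds were applied to a repair-deficient yeast strain. Its growth was then compared with that of cultures given vehicle alone, and inhibition was expressed relative to those controls.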

[7] = NCI Yeast Anticancer Drug Screen. Data for the sgs1 mgt1 strain (AID 161);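 further: 0% = growth of cultures given vehicle only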; settings: S. cerevisiae sgs1 mgt1 strain, active compounds read high
Method in brief: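 Yeast cells carrying a defined DNA-repair defect were exposed to test compounds. Growth inhibition was measured relative to vehicle-treated controls.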

[8] = NCI Yeast Anticancer Drug Screen. Data for the cln2 rad14 strain (AID 165);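 further: 0% = growth equal to vehicle treated cultures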; settings: S. cerevisiae cln2 rad14 strain, active compounds read high
Method in brief: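 Growth inhibition, relative to vehicle-treated controls, is the read-out. The test organism is a yeast strain with defined genetic alterations, cln2 rad14.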

[9] = NCI Yeast Anticancer Drug Screen. Data for the bub3 strain (AID 167); settings: S. cerevisiae bub3 mutant strain, active compounds read high
Method in brief: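 Yeast carrying a defined mutation is treated with each compound, and growth is compared with that of vehicle-exposed cells to give inhibition.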

[10] = NCI Yeast Anticancer Drug Screen. Data for the wt2 strain (AID 169);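 further: 0% = growth of vehicle-treated yeast cultures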; settings: S. cerevisiae wt2 strain growth inhibition, active compounds read high
Method in brief: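 Compound exposure of yeast; growth compared with vehicle controls; inhibition reported.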

[11] = NCI Yeast Anticancer Drug Screen. Data for the mlh1 strain (AID 171);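 further: 0% = growth of vehicle-treated control cultures of the same strain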; settings: S. cerevisiae mlh1 strain growth inhibition, active compounds read high
Method in brief: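 Compounds are applied to a genetically altered yeast strain, and its growth is compared with that of vehicle-treated cultures to give percent inhibition.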

[12] = NCI Yeast Anticancer Drug Screen. Data for the sgs1 strain (AID 173);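 further: 0% = growth of vehicle-only control cultures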; settings: S. cerevisiae sgs1 mutant, active compounds read high
Method in brief: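 Compounds applied to genetically altered yeast; growth compared with vehicle-treated cultures to give % inhibition.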

[13] = NCI Yeast Anticancer Drug Screen. Data for the mlh1 rad18 strain (AID 175); settings: S. cerevisiae mlh1 rad18 strain growth inhibition, active compounds read high
Method in brief: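 Cells of a genetically altered yeast strain, deficient in DNA damage repair, were treated with compound. Their growth was then compared with that of vehicle-treated cultures to give inhibition.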

[14] = NCI Yeast Anticancer Drug Screen. Data for the rad18 strain (AID 177); settings: S. cerevisiae rad18 mutant growth inhibition, active compounds read high
Method in brief: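 Compounds are applied to a repair-deficient yeast strain, and growth is compared with that of vehicle-treated cultures to give percent inhibition.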

[15] = NCI Yeast Anticancer Drug Screen. Data for the wt1 strain (AID 149);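 further: 0% = growth of vehicle-treated wt1 cultures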; settings: S. cerevisiae wt1 strain (SPY 50644) growth inhibition, active compounds read high
Method in brief: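 wt1 yeast, compound-treated; % growth inhibition vs vehicle control.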

[16] = NCI Yeast Anticancer Drug Screen. Data for the CLN2oe strain (AID 163);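 further: 0% = growth of vehicle-only control cultures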; settings: S. cerevisiae CLN2oe strain, active compounds read high
Method in brief: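 Compound-treated yeast; growth vs vehicle ctrl = % inhibition. Genetically altered strain (cell-cycle control).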

[17] = at 5.0 µM (retest, dose inferred, filed as 0.5)
[18] = at 50.0 µM (retest, dose inferred, filed as 5.0)

Measured: growth inhibition

COc1cc(C2SCC(=O)N2c2ccc(-c3ccc(-n4c(-c5ccccc5)nc5ccccc5c4=O)cc3)cc2)ccc1O (stereo unspecified)
inactive: [1]; at 1.2 µM -2% | [1]; at 3.7 µM 0% | [1]; at 11.0 µM 2% | [1]; at 33.0 µM 6% | [1]; at 100.0 µM 16% | [2]; at 1.2 µM 3% | [2]; at 3.7 µM 13% | [2]; at 11.0 µM 19% | [2]; at 33.0 µM 27% | [2]; at 100.0 µM 27% | [3]; at 1.2 µM 1% | [3]; at 3.7 µM 1% | [3]; at 11.0 µM 0% | [3]; at 33.0 µM 2% | [3]; at 100.0 µM 28% | [4]; at 1.2 µM -4% | [4]; at 3.7 µM -1% | [4]; [17] -11% | [4]; at 11.0 µM 0% | [4]; at 33.0 µM 8% | [4]; [18] 35% | [4]; at 50.0 µM 58.4% | [4]; at 100.0 µM 21% | [5]; at 1.2 µM 0% | [5]; at 3.7 µM -1% | [5]; [17] -11% | [5]; at 11.0 µM 0% | [5]; at 33.0 µM 2% | [5]; [18] 21% | [5]; at 50.0 µM 34% | [5]; at 100.0 µM 9% | [6]; at 1.2 µM -1% | [6]; at 3.7 µM -1% | [6]; at 11.0 µM 2% | [6]; at 33.0 µM 11% | [6]; at 100.0 µM 25% | [7]; [17] -7% | [7]; [18] 31% | [7]; at 50.0 µM 65% | [8]; [17] -9% | [8]; [18] 10% | [8]; at 50.0 µM 25.7% | [9]; at 1.2 µM 1% | [9]; at 3.7 µM 9% | [9]; [17] -14% | [9]; at 11.0 µM 19% | [9]; at 33.0 µM 23% | [9]; [18] 69% | [9]; at 100.0 µM 41% | [10]; at 1.2 µM -2% | [10]; at 3.7 µM -2% | [10]; at 11.0 µM -2% | [10]; at 33.0 µM -2% | [10]; at 100.0 µM 4% | [11]; at 1.2 µM -2% | [11]; at 3.7 µM 1% | [11]; at 11.0 µM 1% | [11]; at 33.0 µM 3% | [11]; at 100.0 µM 20% | [12]; at 1.2 µM -3% | [12]; at 3.7 µM 0% | [12]; at 11.0 µM 0% | [12]; at 33.0 µM 2% | [12]; at 100.0 µM 10% | [13]; [17] -14% | [14]; at 1.2 µM -3% | [14]; at 3.7 µM -1% | [14]; at 11.0 µM 0% | [14]; at 33.0 µM 3% | [14]; at 100.0 µM 7%
active: [9]; at 50.0 µM 82.3% | [13]; [18] 76% | [13]; at 50.0 µM 73.7%

O=C1c2ccccc2C(=O)N1CCCC(=O)n1cc(F)c(=O)[nH]c1=O
active: [2]; at 100.0 µM 88% | [3]; at 33.0 µM 74% | [3]; at 100.0 µM 91% | [4]; at 50.0 µM 71.3% | [4]; at 100.0 µM 79% | [5]; at 33.0 µM 73% | [5]; [18] 88% | [5]; at 50.0 µM 83.2% | [5]; at 100.0 µM 93% | [7]; at 50.0 µM 85.2% | [10]; at 100.0 µM 82% | [11]; at 100.0 µM 78% | [12]; at 33.0 µM 72% | [12]; at 100.0 µM 88%
inactive: [15]; at 1.2 µM -51% | [15]; at 3.7 µM -43% | [15]; at 11.0 µM -26% | [15]; at 33.0 µM -21% | [15]; at 100.0 µM 34% | [2]; at 1.2 µM -25% | [2]; at 3.7 µM -16% | [2]; at 11.0 µM 27% | [2]; at 33.0 µM 69% | [3]; at 1.2 µM 5% | [3]; at 3.7 µM 23% | [3]; at 11.0 µM 47% | [4]; at 1.2 µM -3% | [4]; at 3.7 µM 2% | [4]; [17] 27% | [4]; at 11.0 µM 18% | [4]; at 33.0 µM 51% | [4]; [18] 66% | [5]; at 1.2 µM -24% | [5]; at 3.7 µM -19% | [5]; [17] 20% | [5]; at 11.0 µM 18% | [6]; at 1.2 µM -33% | [6]; at 3.7 µM -40% | [6]; at 11.0 µM -26% | [6]; at 33.0 µM -7% | [6]; at 100.0 µM 40% | [7]; [17] 24% | [7]; [18] 64% | [16]; at 1.2 µM 2% | [16]; at 3.7 µM 19% | [16]; at 11.0 µM -19% | [16]; at 33.0 µM 10% | [16]; at 100.0 µM 38% | [8]; [17] 30% | [8]; [18] 61% | [8]; at 50.0 µM 27.1% | [9]; at 1.2 µM 9% | [9]; at 3.7 µM 17% | [9]; [17] 11% | [9]; at 11.0 µM 10% | [9]; at 33.0 µM 45% | [9]; [18] 19% | [9]; at 50.0 µM 46.5% | [9]; at 100.0 µM 60% | [10]; at 1.2 µM -19% | [10]; at 3.7 µM -12% | [10]; at 11.0 µM 16% | [10]; at 33.0 µM 56% | [11]; at 1.2 µM -20% | [11]; at 3.7 µM -18% | [11]; at 11.0 µM 17% | [11]; at 33.0 µM 59% | [12]; at 1.2 µM -14% | [12]; at 3.7 µM 7% | [12]; at 11.0 µM 41% | [13]; [17] 39% | [13]; [18] 68% | [13]; at 50.0 µM 60.2% | [14]; at 1.2 µM 11% | [14]; at 3.7 µM 5% | [14]; at 11.0 µM 14% | [14]; at 33.0 µM 42% | [14]; at 100.0 µM 68%

Reference: PubChem BioAssay (NCI)
